# CHX counter: affects cycloheximide protein synthesis inhibition readout, counter-screen | cell reporter, cycloheximide protein synthesis inhibition counterscreen | max response, % | hit rate 12% among 300,000; in the data active means max response mostly above about 13%, no sharp cut-off; inactive means mostly below about 14%; further: read at 38.3 µM for the half of the compounds with a filed dose; 0% is about no effect
# Pf growth 48h: P. falciparum growth inhibition at 48 hours (one generation); Potency, µM (highest dose often 28.7 µM), inactives show at the top dose activity change, negative = inhibition, hits mostly inhibitors; hit rate 5.9% among 310,000; P. falciparum luciferase growth in erythrocytes, 48 h; AID 504832; further: potency means the concentration at half of the fitted maximal effect; on the % scale 0 is the no-effect control and ±100 the full control effect
#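 Luciferase-expressing P. falciparum in infected erythrocytes (2% hematocrit, 0.1% parasitemia final) in RPMI 1640/0.5% Albumax were exposed to compound for 48 hours at 37 C, 5% CO2; growth read as luminescence.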
# NS1 inh: inhibitors of influenza NS1 protein function | AID 2326 | Potency, µM (highest dose often 46.1 µM), for the others: top-dose activity, positive = more growth | hit rate 0.4% among 270,000; calls by dose curve; further: potency means the concentration at half of the fitted maximal effect; actives are rising curves; nearly all actives have a fitted effect of over 50% in size
#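 Read-out: OD600 growth recovery of NS1-expressing budding yeast. Cells grown overnight at 30C in -URA glucose medium, washed, resuspended and diluted 1:100 in 2% galactose assay medium, pH 6.0. Same strain lacking NS1 served as positive control.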
# FBPA Giardia inh: blocks Giardia fructose-bisphosphate aldolase activity; A8B2U2; purified Giardia FBPA; Potency, µM (top dose mostly 59.6 µM), without a hit: at the top dose activity, negative = inhibition, usual class: inhibitors; hit rate 0.71% among 290,000; further: potency means the concentration at half of the fitted maximal effect; on the % scale 0 is the no-effect control and ±100 the full control effect; nearly all actives have a fitted effect of over 55% in size
# Target sequence (A8B2U2 whole entry, looked up): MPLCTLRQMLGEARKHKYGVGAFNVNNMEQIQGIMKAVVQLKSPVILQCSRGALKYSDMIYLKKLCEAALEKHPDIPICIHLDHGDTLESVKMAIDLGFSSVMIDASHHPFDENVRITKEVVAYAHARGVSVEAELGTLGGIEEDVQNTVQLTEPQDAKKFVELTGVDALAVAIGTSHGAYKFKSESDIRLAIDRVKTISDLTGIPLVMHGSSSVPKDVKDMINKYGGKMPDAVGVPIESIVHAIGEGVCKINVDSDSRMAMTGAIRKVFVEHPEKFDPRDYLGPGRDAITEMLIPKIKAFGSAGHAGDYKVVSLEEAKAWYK
#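 Giardia FBPA (40 nM reagent) was preincubated 10 min at RT with compound (up to 57.5 uM final), then substrate plus GAPDH/TPI/NAD/arsenate coupling system with diaphorase/resazurin was added; resorufin fluorescence (525/598 nm) was read after 20 min.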
# Pf growth 96h: P. falciparum growth inhibition at 96 hours; P. falciparum luciferase reporter growth, 96 h; Potency, µM (series often up to 28.7 µM), for the others: at the top dose activity change, negative = inhibition, hits mostly inhibitors; hit rate 6.9% among 320,000; further: potency means the concentration at half of the fitted maximal effect; on the % scale 0 is the no-effect control and ±100 the full control effect
#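 Compounds incubated with erythrocytes infected by luciferase-expressing P. falciparum (2% hematocrit, 0.05% parasitemia final) for 96 hours, 37 C in 5% CO2. Growth inhibition scored as decreased luciferase luminescence.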
# Shiga inhibitor: Shiga toxin inhibition; Vero cells, Shiga toxin protein synthesis inhibition reporter; AID 2315; hit rate 9.2% among 290,000; inhibition, % at 38.7 µM; in the data active means inhibition mostly above about 28%, no sharp cut-off; inactive means mostly below about 43%; further: 0% is about no effect
# Starred values were filed as active, the others as inactive; ? = inconclusive; . = no result shown; [ ] = remark or other dose. Most compounds without a hit are left out; they make up all but 21% or so of the library. Unless noted, the call rests on the fitted dose curve; in most records, active means well fitted curve in the direction sought with a large enough effect; inconclusive means small, poorly fitted or top-dose-only effect, or another doubt; inactive means no such curve, though single readings can be large; an effect the other way counts as inactive or inconclusive.
SMILES,CHX counter,Pf growth 48h,NS1 inh,FBPA Giardia inh,Pf growth 96h,Shiga inhibitor
CC(Oc1ccc(Cl)cc1Cl)c1nc(-c2ccccn2)no1 (stereo unspecified),35.9*,12.8%,-92.5%,-0.4%,-0.9%,97.2*
Cc1ccc(-n2cc(C(=O)c3ccc4ccccc4c3O)cn2)cc1,-2.6,10.3%,15.0%,3.3%,45.9%,2.3
CCc1nc2n(n1)C(O)c1cc([N+](=O)[O-])ccc1S2 (stereo unspecified),-2.7,44.3%,5.7%,4.1%,41.8%,-8.6
Cc1cccc(NC(=O)CSc2nnc(Cc3ccccc3)o2)c1,10.8,5.0%,0.8%,-6.4%,37.2%,-13.3
CCc1nnc(NS(=O)(=O)c2ccc(N/C=C\C(=O)c3ccc(C)cc3)cc2)s1,27.8*,58.6%,-52.2%,9.4%,133.9%,102.8*
C=CCNC(=S)NNC(=O)c1cc(O)ccc1O,-1.7,12.2%,4.1%,-0.3%,4.65µM*,-7.1
C(=N\Nc1nc2ccccc2[nH]1)/c1ccccn1,-5.8,-41.3%,.,?,341.9%,-11.9
O=C(O)/C(=C\C(=O)c1ccccc1)Nc1ccccc1,51.4*,144.2%,9.3%,?,97.5%,83.5*
Cc1nn(-c2ccccn2)c2nc(-c3cccs3)cc(C(=O)NCc3ccco3)c12,19.0*,.,23.1%,9.8%,10.4µM*,39.4
CSc1ccccc1OCc1cc(C(=O)NCc2cnc(C)cn2)no1,6.8,47.3%,-20.4%,.,28.6%,-5.1
CCOC(=O)OCC1OC(c2ccc(C(C)=O)cc2)C=CC1Oc1ccc(-c2ccccc2)cc1 (stereo unspecified),.,.,.,0.3%[12.9 µM],.,.
Cc1cccc(C)c1OCc1cc(C(=O)NCc2cn(C)nc2C)no1,12.8*,-6.8%,0.2%,11.0%,?,8.3
O=C(Nc1nc2c(ccc3ccccc32)s1)c1ccco1,46.9*,3.1%,-63.8%,.,?,101.8*
CC(C)CC(OC(=O)c1ccco1)C(=O)NC1CCCCC1 (stereo unspecified),16.6*,6.4%,1.7%,11.7%,363.5%,17.7
CC(=O)Nc1ccc(NC(=O)CNC(=O)c2sc3ccccc3c2Cl)cc1,.,0.9%,.,.,39.2%,.
CCC(C)(C)NC(=O)C(c1cccn1C)N(Cc1ccc(OC)cc1)C(=O)Cn1nnc2ccccc21 (stereo unspecified),-1.8,9.28µM*,14.8%,6.8%,?,-8.6
O=C(NCCC[N+]1=CC=N[C@H]1c1ccccc1)N1CCCc2nc(-c3ccc(Br)cc3)ccc21,.,.,.,-3.0%[12.9 µM],.,.
Cc1cc(C)nc(CCNC(=O)c2cc(COc3ccc(F)cc3F)on2)n1,-4.1,-5.5%,4.0%,2.4%,31.7%,-7.6
O=C(COc1cccnc1[N+](=O)[O-])NCCc1ccccc1,14.1*,7.0%,0.1%,1.4%,26.1%,16.3
O=C(O)c1ccc(-c2c3nc(c(-c4ccc(C(=O)O)cc4)c4ccc([n-]4)c(-c4ccc(C(=O)O)cc4)c4nc(c(-c5ccc(C(=O)O)cc5)c5ccc2[n-]5)C=C4)C=C3)cc1.[Mn+3],-4.1,.,.,-20.5%,.,-10.6
O=C(CSc1ccccc1)Nc1ccc2c(c1)C(=O)NC2=O,7.3,22.7%,-0.5%,-2.2%,33.2%,18.0
C=CCn1c(-c2cc3c(s2)CCC(CC)C3)n[nH]c1=S (stereo unspecified),23.7*,18.0%,.,10.9%,40.4%,36.1
CO/N=C/CC(=O)c1ccc(-c2ccccc2)cc1,18.0*,5.5%,-30.6%,-0.4%,15.5%,69.7
O=C(NC1CCN(S(=O)(=O)c2ccccc2)CC1)c1cccc(F)c1,-2.3,22.8%,11.7%,7.2%,?,-7.0
O=C(COc1ccc2ccccc2c1)N1CCN(C(=O)c2ccco2)CC1,12.5,12.8%,.,0.7%,28.2%,-7.3
COc1cc(C2C=C(Nc3ccccc3)C(=O)N2c2ccccc2)ccc1O (stereo unspecified),37.4*,-3.5%,?,-18.9%,?,57.1*
Nc1c2c(nn1-c1ccccc1)CCC2,0.8,15.1%,8.4%,1.1%,16.7%,20.2
